High-throughput results: PubChem, National Center for Advancing Translational Sciences (NCATS)
MCF10A rerep: A quantitative high throughput screen for small molecules that induce DNA re-replication in MCF 10a normal breast cells; MCF 10A DNA re-replication, Hoechst nuclear intensity, 48 h; Potency, µM (titrated, usually from 46.1 µM), for inactives: top-dose activity, positive = re-replication, actives largely listed as activators; hit rate 2.9% among 350,000; AID 624296, 2012; also: % of control where 0% means no effect; nearly all actives have a fitted effect of over 50% in size
Gal4-VP16 FLuc: VP16 counterscreen qHTS for inhibitors of ROR gamma transcriptional activity | Drosophila S2 Gal4-VP16 UAS-luciferase, luminescence, 20 h | Potency, µM (series often up to 53.6 µM), inactives show at the top dose activity, negative = inhibition, hits mostly inhibitors | hit rate 3.5% among 310,000;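 also: Gal4-VP16 expression switched on by copper sulfate through the metallothionein promoter; % is scaled to controls: 0 for no effect and ±100 for the full control effect; nearly all actives have a fitted effect of over 50% in size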
RORg inh: qHTS for inhibitors of ROR gamma transcriptional activity | Drosophila S2 Gal4-RORgamma UAS-luciferase reporter, 20 h | hit rate 5.4% among 310,000 | AID 2551, 2010 | Nuclear receptor ROR-gamma (Mus musculus), P51450 | Potency, µM (series often up to 53.6 µM), without a hit: top-dose activity change, negative = inhibition, usual class: inhibitors; also: % is scaled to controls: 0 for no effect and ±100 for the full control effect; nearly all actives have a fitted effect of over 60% in size
Target sequence (P51450 whole entry, looked up, the tested form may be a part): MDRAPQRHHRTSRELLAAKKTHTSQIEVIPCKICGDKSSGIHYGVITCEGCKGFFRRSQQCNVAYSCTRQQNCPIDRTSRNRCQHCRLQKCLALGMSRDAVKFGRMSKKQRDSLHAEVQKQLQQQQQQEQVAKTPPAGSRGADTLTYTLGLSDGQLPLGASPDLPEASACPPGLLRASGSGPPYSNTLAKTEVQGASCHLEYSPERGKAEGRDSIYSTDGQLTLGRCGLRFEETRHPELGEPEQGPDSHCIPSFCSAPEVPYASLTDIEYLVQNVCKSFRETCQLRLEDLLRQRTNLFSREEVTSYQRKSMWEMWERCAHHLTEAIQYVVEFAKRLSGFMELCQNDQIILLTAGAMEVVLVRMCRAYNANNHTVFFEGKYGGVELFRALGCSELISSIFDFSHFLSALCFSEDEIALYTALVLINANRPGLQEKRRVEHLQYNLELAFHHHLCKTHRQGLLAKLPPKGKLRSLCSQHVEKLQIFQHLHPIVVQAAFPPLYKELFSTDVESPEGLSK
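Stable Schneider cell line, Gal4 DNA-binding domain fused to ROR gamma, UAS-luciferase. Cmpd 1 hr RT → CuSO4 700 uM final → 20 hr RT → luciferase reagent 10 min → luminescence.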
SW480 rerep: A quantitative high throughput screen for small molecules that induce DNA re-replication in SW480 colon adenocarcinoma cells. Potency, µM (highest dose often 46.1 µM), for the others: at the highest dose re-replication activation, usual class: activators. hit rate 1.8% among 340,000. SW480 DNA re-replication, Hoechst DNA content imaging, 48 h; also: % of control where 0% means no effect; nearly all actives have a fitted effect of over 55% in size
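SW480 cells exposed to compounds for 48 hr at 37 C, 5% CO2, then Hoechst-stained 40 min. Nuclear DNA content imaged by fluorescence scanning (405 nm excitation, 500-530 nm emission); re-replication scored as increased high-intensity nuclei.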
KB-V1 cytotox: qHTS assay for MDR1-selective chemotherapeutics: Primary screen using the drug-selected MDR subline cells KB-V1; KB-V1 MDR cells viability, CellTiter-Glo, 72 h; Potency, µM (highest dose often 46.1 µM), hits mostly cytotoxic; hit rate 3.4% among 400,000; AID 1347076, 2019; also: % is scaled to controls: 0 for no effect and ±100 for the full control effect; nearly all actives have a fitted effect of over 60% in size
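qHTS viability screen in drug-selected KB-V1 MDR cells: 72 h compound treatment at 37 degrees C, ATP luminescence end point.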
KB-3-1 cytotox: qHTS assay for MDR1-selective chemotherapeutics: Primary screen using the parental adenocarcinoma cell KB-3-1; KB-3-1 viability, CellTiter-Glo ATP luminescence, 72 h; Potency, µM (highest dose often 46.1 µM), most hits filed as cytotoxic; hit rate 1.4% among 400,000; AID 1347075, 2019; also: % is scaled to controls: 0 for no effect and ±100 for the full control effect; nearly all actives have a fitted effect of over 60% in size
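Using CellTiter-Glo luminescence, growth of non-resistant KB-3-1 adenocarcinoma cells is assessed 72 h after pin-tool compound addition at 37 °C. Normalized responses across the concentration series yield fitted curves.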
The depositor's hits bear a star; i = inactive; ? = inconclusive; / = no result shown. Rows were chosen to be rich in hits. Some 10% of all compounds tested hit in one or more screens of this group. Calls follow the shape of the dose curve; as a rule, active = well fitted curve in the direction sought with a large enough effect; inconclusive = small, poorly fitted or top-dose-only effect, or another doubt; inactive = no such curve, though single readings can be large; an effect the other way counts as inactive or inconclusive. Potency is read from the fitted curve at half-maximal effect.

SMILES	MCF10A rerep	Gal4-VP16 FLuc	RORg inh	SW480 rerep	KB-V1 cytotox	KB-3-1 cytotox
CC1=C(C(N)=O)C(c2ccc(F)cc2)n2nc(-c3ccc(N(C)C)cc3)nc2N1 (stereo unspecified)	/	/	/	/	i	i
O=C(N/N=C/c1sc2ccccc2c1O)c1cccc2ccccc12	?	4.47µM*	1.78µM*	?	?	i
CCC1=NN(C(=O)c2ccc(Br)cc2)C(O)(c2ccccc2)C1 (stereo unspecified)	?	7.08µM*	12.6µM*	1.3%	?	?
COc1ccc(C(C#N)N2N=C(C)CC2c2ccccc2)cc1 (stereo unspecified)	4.3%	-13.8%	-1.6%	-6.6%	i	i
O=CNc1cc(-c2ccccc2)cn2c(-c3ccc(F)c(Cl)c3)cnc12	/	/	/	/	?	i
Cn1cccc1/C=N/n1c(-c2ccco2)n[nH]c1=S	-0.2%	-4.5%	11.2µM*	4.9%	i	i
O=C1c2cc(Br)ccc2O[C@@H](c2ccc3c(c2)OCO3)[C@@H]1O	/	-11.4%	-5.2%	/	/	/
CCOC(=O)C1CCN(C(=O)COC(=O)/C=C/c2ccccc2)CC1	3.1%	/	/	7.31µM*	i	?
COC(=O)C1=C(C)NC(=S)NC1c1ccc(-c2cc(Cl)ccc2Cl)o1 (stereo unspecified)	?	4.47µM*	3.98µM*	?	i	?
O=C(N/N=C/c1ccc(F)cc1)c1ccccc1	-7.0%	-1.2%	-29.9%	-6.0%	i	i
Cc1cccn2cc(-c3ccc(S(=O)(=O)N4CCCCC4)cc3)nc12	21.4%	0.8%	1.1%	1.6%	i	i
COC1CCN(C(=O)c2ccc3oc(Cc4ccc(Cl)cc4)nc3c2)CC1	3.4%	5.7%	27.3%	-9.6%	i	i
C/C(=N\NC(=O)c1cc2c(s1)CCC(C)C2)c1ccncc1 (stereo unspecified)	14.6µM*	-10.8%	39.4%	-3.6%	?	?
Cc1ccc(NC(=S)NC2CCSc3ccccc32)cc1 (stereo unspecified)	?	5.62µM*	-101.8%	28.7%	i	i
CCCCC12CN3CC(C)(CN(C1)C3c1c(C)[nH]c(=O)[nH]c1=O)C2=O (stereo unspecified)	/	/	/	/	i	i
Cc1ccsc1C(=O)N1CCCC(C)(C(=O)NS(=O)(=O)C2CC2)C1 (stereo unspecified)	/	/	/	/	i	i
O=C([C@H]1O[C@@H](n2ccc(=O)[nH]c2=O)[C@H](O)[C@@H]1O)N1CCSC1	/	/	/	/	i	i
